Laboratory results as given in PubChem BioAssay (EPA / NIEHS).
Inconclusive results are not listed. Active and inactive are the calls of the source. Rule for the calls, unless noted: active = hit-call score of the fitted dose curve at least 0.9, where 1 is the maximum; inconclusive = response in the unintended direction; inactive = score below 0.9.

Biological target: frog Thyroid hormone Receptor alpha (TRa), thra-a (gene 397942) (UniProt P15204)
Assay: ATG_frTRa_XSP2: Attagene TRANS-FACTORIAL Multi-Species (XSP2) HepG2 Assay for frog Thyroid hormone Receptor alpha (TRa) (AID 2283839)
Conditions: not given
Procedure, shortened: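 Transfect HepG2 with multiple reporter units (GAL4-UAS), dose chemical, incubate 24 h. Isolate RNA, reverse-transcribe, PCR-amplify reporter, label with 6-FAM by primer extension, digest with HpaI, run capillary electrophoresis; induction scored against DMSO.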

frog Thyroid hormone Receptor alpha (TRa), thra-a (gene 397942), sequence (P15204 whole entry, looked up): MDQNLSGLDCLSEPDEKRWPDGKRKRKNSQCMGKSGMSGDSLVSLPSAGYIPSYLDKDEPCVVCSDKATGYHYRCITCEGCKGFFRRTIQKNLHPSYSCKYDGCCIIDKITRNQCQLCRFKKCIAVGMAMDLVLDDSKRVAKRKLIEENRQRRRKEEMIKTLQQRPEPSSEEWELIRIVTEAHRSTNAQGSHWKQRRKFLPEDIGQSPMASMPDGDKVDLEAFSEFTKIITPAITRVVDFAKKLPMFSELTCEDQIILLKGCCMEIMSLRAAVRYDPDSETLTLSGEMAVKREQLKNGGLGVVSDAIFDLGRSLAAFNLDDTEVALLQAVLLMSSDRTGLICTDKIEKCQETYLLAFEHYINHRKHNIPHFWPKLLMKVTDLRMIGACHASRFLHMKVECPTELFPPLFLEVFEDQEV

Row | SMILES | outcome
1 | O=P(OC(CCl)CCl)(OC(CCl)CCl)OC(CCl)CCl | inactive
2 | Oc1ccc2c(c1)-c1ccccc1C2 | inactive
3 | Clc1nc(Cl)c(Cl)c(Cl)c1Cl | inactive

Biological target: human Thyroid hormone Receptor beta (TRb), THRB (gene 7068) (UniProt P10828)
Sequence (P10828 whole entry, looked up): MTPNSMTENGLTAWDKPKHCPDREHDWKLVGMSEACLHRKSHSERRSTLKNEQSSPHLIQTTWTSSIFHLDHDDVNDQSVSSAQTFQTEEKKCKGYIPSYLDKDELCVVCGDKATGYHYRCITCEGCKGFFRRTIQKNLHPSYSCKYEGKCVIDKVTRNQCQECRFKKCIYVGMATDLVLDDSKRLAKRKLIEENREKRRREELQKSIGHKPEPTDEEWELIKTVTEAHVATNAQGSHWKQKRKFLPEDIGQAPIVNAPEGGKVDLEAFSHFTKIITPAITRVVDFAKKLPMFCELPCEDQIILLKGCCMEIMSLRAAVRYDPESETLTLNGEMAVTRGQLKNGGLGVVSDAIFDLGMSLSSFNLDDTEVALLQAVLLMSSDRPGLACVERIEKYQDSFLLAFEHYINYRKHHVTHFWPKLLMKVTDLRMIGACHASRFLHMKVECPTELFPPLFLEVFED
Assay: ATG_hTRb_XSP2: Attagene TRANS-FACTORIAL Multi-Species (XSP2) HepG2 Assay for human Thyroid hormone Receptor beta (TRb) (AID 2283840);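 note: actives raise reporter mRNA so potency reflects agonist-like gain of signal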
Conditions: not given
Procedure, shortened: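 Transient transfection of human HepG2 with multi-species NR-Gal4/GAL4-UAS reporter constructs; 24 h compound treatment; RNA isolation, reverse transcription, PCR and HpaI digest; capillary electrophoresis of labeled fragments; activity fitted upward versus DMSO.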

Row | SMILES | outcome
4 | O=P(OC(CCl)CCl)(OC(CCl)CCl)OC(CCl)CCl | inactive
5 | Oc1ccc2c(c1)-c1ccccc1C2 | inactive
6 | Clc1nc(Cl)c(Cl)c(Cl)c1Cl | inactive

Test system: Sodium/Iodide Symporter (NIS), SLC5A5 (gene 6528)
Assay: CPHEA_Stoker_NIS_Inhibition_RAIU: CPHEA's Radioactive Iodide Uptake (RAIU) Assay for Sodium/Iodide Symporter (NIS) Inhibition, Stoker and Laws Labs (AID 2283841)
Conditions: not given
Procedure, shortened: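 Iodide uptake read as CPM of intracellular 125I (final 329 pM) after 2 h room-temperature exposure in HEPES-buffered HBSS, pH 7.4. Human NIS-expressing HEK293T cells; six concentrations 0.001–100 uM, 0.5% DMSO, normalised to DMSO wells.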

Row | SMILES | outcome | AC50
7 | O=P(OC(CCl)CCl)(OC(CCl)CCl)OC(CCl)CCl | inactive | –
8 | Fc1ccccc1[C@@H](F)COC1CCC(Nc2ncnc3[nH]ncc23)CC1 (some centres not stated) | – | 89.1 µM (active)
9 | O=C(OC[C@H]1O[C@@H](OC(=O)c2cc(O)c(O)c(OC(=O)c3cc(O)c(O)c(O)c3)c2)[C@H](OC(=O)c2cc(O)c(O)c(OC(=O)c3cc(O)c(O)c(O)c3)c2)[C@@H](OC(=O)c2cc(O)c(O)c(OC(=O)c3cc(O)c(O)c(O)c3)c2)[C@@H]1OC(=O)c1cc(O)c(O)c(OC(=O)c2cc(O)c(O)c(O)c2)c1)c1cc(O)c(O)c(OC(=O)c2cc(O)c(O)c(O)c2)c1 | inactive | –
10 | O=C(O)c1cc(N=Nc2ccc(S(=O)(=O)Nc3ccccn3)cc2)ccc1O | inactive | –
11 | Cc1[nH]cnc1C[C@H]1CCc2c(C)c3ccccc3n2C1=O | inactive | –
12 | CCOc1cccc(-n2cc(C(=O)N3CCN(c4cc(C(=O)O)c5ccccc5c4)CC3)nc2-c2ccc(C)cc2)c1 | – | 83.6 µM (active)
13 | CN(C)c1ccc(Cc2ccc(N(C)C)cc2)cc1 | inactive | –
14 | O=C(CCCCCCCCc1cccnc1)N1CCC(C=C(c2ccccc2)c2ccccc2)CC1 | inactive | –
15 | O=c1[nH]c2ccc(S(=O)CCN3CCC(Cc4ccc(F)cc4)CC3)cc2o1 (configuration not stated) | inactive | –
16 | COc1cccc(-c2ccc(/C=C\CN3CCCCCC3)cc2Cl)c1 | inactive | –
17 | Clc1nc(Cl)c(Cl)c(Cl)c1Cl | inactive | –
18 | COCCOc1cc2cc(C(=O)NC3CCN(C(C)C)CC3)n(CC(=O)Nc3ccc(Cl)cn3)c2cn1 | inactive | –
19 | CC(C)c1cccc(C(C)C)c1N1C(=O)c2ccc(O)cc2C1=O | inactive | –
20 | CCOC(=O)COc1ccc2c(c1)CC(NCC(O)c1cccc(Cl)c1)CC2 (configuration not stated) | inactive | –

Test system: not listed separately
Assay: CPHEA_Stoker_NIS_Cytotoxicity: Cytotoxicity Assessment for CPHEA's Radioactive Iodide Uptake (RAIU) Assay for Sodium/Iodide Symporter (NIS) Inhibition, Stoker and Laws Labs (AID 2283897);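 for AC50: active means loss of ATP signal versus DMSO meaning cytotoxicity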
Conditions: not given
Procedure, shortened: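 CellTiter-Glo ATP luminescence gauged viability in HEK293T cells expressing human NIS after 2 h chemical exposure. Concentrations ran 0.001–100 uM in 0.5% DMSO; DMSO served as baseline for the loss-of-signal fit.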

Row | SMILES | outcome | AC50
21 | O=P(OC(CCl)CCl)(OC(CCl)CCl)OC(CCl)CCl | inactive | –
22 | O=C(O)c1cccc(N(Cc2cccnc2)c2ccc(OC(F)F)c(OC(F)F)c2)c1 | inactive | –
23 | Fc1ccccc1[C@@H](F)COC1CCC(Nc2ncnc3[nH]ncc23)CC1 (some centres not stated) | – | 9.92 µM (active)
24 | CCCCCCc1ccc(O)cc1O | inactive | –
25 | O=C(OC[C@H]1O[C@@H](OC(=O)c2cc(O)c(O)c(OC(=O)c3cc(O)c(O)c(O)c3)c2)[C@H](OC(=O)c2cc(O)c(O)c(OC(=O)c3cc(O)c(O)c(O)c3)c2)[C@@H](OC(=O)c2cc(O)c(O)c(OC(=O)c3cc(O)c(O)c(O)c3)c2)[C@@H]1OC(=O)c1cc(O)c(O)c(OC(=O)c2cc(O)c(O)c(O)c2)c1)c1cc(O)c(O)c(OC(=O)c2cc(O)c(O)c(O)c2)c1 | inactive | –
26 | O=C(O)c1cc(N=Nc2ccc(S(=O)(=O)Nc3ccccn3)cc2)ccc1O | inactive | –
27 | Cc1[nH]cnc1C[C@H]1CCc2c(C)c3ccccc3n2C1=O | inactive | –
28 | CN(C)c1ccc(N=NS(=O)(=O)O)cc1 | inactive | –
29 | CCOc1cccc(-n2cc(C(=O)N3CCN(c4cc(C(=O)O)c5ccccc5c4)CC3)nc2-c2ccc(C)cc2)c1 | – | 6.27 µM (active)
30 | CN(C)c1ccc(Cc2ccc(N(C)C)cc2)cc1 | inactive | –
31 | O=C(CCCCCCCCc1cccnc1)N1CCC(C=C(c2ccccc2)c2ccccc2)CC1 | inactive | –
32 | O=c1[nH]c2ccc(S(=O)CCN3CCC(Cc4ccc(F)cc4)CC3)cc2o1 (configuration not stated) | inactive | –
33 | CC(C)(O)c1coc(S(=O)(=O)NC(=O)Nc2c3c(cc4c2CCC4)CCC3)c1 | inactive | –
34 | CCOC(=O)c1ccc(C2CCC(NC[C@H](O)COc3ccc(O)c(NS(C)(=O)=O)c3)CC2)cc1 (some centres not stated) | inactive | –
35 | COc1cccc(-c2ccc(/C=C\CN3CCCCCC3)cc2Cl)c1 | inactive | –
36 | Clc1nc(Cl)c(Cl)c(Cl)c1Cl | inactive | –
37 | COc1ccc(/C=C/S(=O)(=O)NC(=O)c2ccc(C)cc2Cl)cc1 | inactive | –
38 | COCCOc1cc2cc(C(=O)NC3CCN(C(C)C)CC3)n(CC(=O)Nc3ccc(Cl)cn3)c2cn1 | inactive | –
39 | CC(C)c1cccc(C(C)C)c1N1C(=O)c2ccc(O)cc2C1=O | inactive | –
40 | CCOC(=O)COc1ccc2c(c1)CC(NCC(O)c1cccc(Cl)c1)CC2 (configuration not stated) | inactive | –
41 | Cn1c(=O)cc(Oc2ccc(F)cc2F)c2cnc(NCC(C)(C)O)nc21 | inactive | –

Read-out: not listed separately
Assay: CEETOX_H295R_OHPREG_noMTC: CeeTox H295R High-throughput Steroidogenesis Assay for OH-Pregnenolone (OHPREG), maximum tolerated concentration (MTC) filtered results only (AID 2283912; active = hit-call score of the fitted dose curve at least 0.9, where 1 is the maximum; inactive = score below 0.9)
Conditions: actives raise or lower the signal
Procedure, shortened: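 H295R cells prestimulated 48 h with 10 uM forskolin, then exposed 48 h to compound (0.1% DMSO). 17alpha-hydroxypregnenolone in medium measured by MTBE extraction and HPLC-MS/MS; bidirectional fit vs DMSO, concentrations not MTT/MTC-filtered.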

Row | SMILES | outcome | AC50
42 | CCCCC(CC)COC(=O)c1ccc(C(=O)OCC(CC)CCCC)cc1 (configuration not stated) | inactive | –
43 | CC(C)=CCC/C(C)=C\CO | inactive | –
44 | O=C(NS(=O)(=O)/C=C/c1ccccc1)c1ccc(F)cc1Cl | – | 7.49 µM (active)

Read-out: not listed separately
Assay: CEETOX_H295R_OHPROG_noMTC: CeeTox H295R High-throughput Steroidogenesis Assay for OH-Progesterone (OHPROG), maximum tolerated concentration (MTC) filtered results only (AID 2283914; active = hit-call score of the fitted dose curve at least 0.9, where 1 is the maximum; inactive = score below 0.9)
Conditions: actives raise or lower the signal
Method: CEETOX_H295R is a cell-based, multiplexed-readout assay that uses H295R, a human adrenal gland cell line, with measurements taken at 48 hours after chemical dosing in a 96-well plate.CEETOX_H295R_OHPROG_noMTC is one of 12 assay component(s) measured or calculated from the CEETOX_H295R assay (11 hormones and 1 viability assay). It is designed to make measurements of hormone induction, a form of inducible reporter, as detected with […] by HPLC-MS-MS technology. The concentrations for these components have not been pre-filtered for the maximum tolerated concentration (MTC) based on the MTT assay (_noMTC).Data from the assay component CEETOX_H295R_OHPROG_noMTC was analyzed into 1 assay endpoint. This assay endpoint, CEETOX_H295R_OHPROG_noMTC, was analyzed with bidirectional fitting relative to DMSO as the negative control and baseline of activity. […]
Cell culture and media preparation procedures were conducted in accordance with OECD Test No. 456 guidelines, with minor modifications. […] For steroid quantification, media samples were shipped to OpAns, LLC (Durham, NC) on dry ice, and samples were thawed to room temperature prior to liquid-liquid extraction. […] Steroid hormones were separated by HPLC, eluted using a reverse phase C18 gradient with electrospray positive ionization, followed by quantification by tandem mass spectrometry (MS/MS). Data were acquired on a MassHunter Workstation Acquisition version B03.01 (Agilent Technologies, Inc.) and processed using MassHunter Quantitative Analysis for QQQ. Accuracy was determined for each hormone analyte from 3 standards to determine upper and lower limits of quantification (ULOQ and LLOQ, respectively) using a 7-point standard curve. Precision and accuracy of the extraction and quantification methods were calculated as the percent relative standard deviation (%RSD) of the spiked standards and percent spiked standard recovered, respectively. […] Test medium was removed following chemical exposure, and cell viability was evaluated in the same wells by MTT. […]

Row | SMILES | outcome | AC50
45 | CCCCC(CC)COC(=O)c1ccc(C(=O)OCC(CC)CCCC)cc1 (configuration not stated) | inactive | –
46 | CC(C)=CCC/C(C)=C\CO | inactive | –
47 | O=C(NS(=O)(=O)/C=C/c1ccccc1)c1ccc(F)cc1Cl | – | 5.24 µM (active)
